This is part of a sample that, as a whole, favours compounds with a hit. Of some 83,000 tested, about 20% had one in any assay.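 Cells were grown in 96-well plates and exposed to the test compound at a single concentration for 48 hours; results are reported as percent growth, with values below 10 considered active.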 A number with no mark means an inactive call. Calls of active or inactive are those of the source.
Columns and labels:
Experiment in all cases: NCI-60 one-dose screen, 48 h (100 = growth as untreated, 0 = no growth, -100 = all killed)
Conditions in all cases: 10 µM unless noted
DU-145 prostate = tested on: DU-145 prostate
K-562 leukemia = tested on: K-562 leukemia
MALME-3M melanoma = tested on: MALME-3M melanoma
MDA-MB-231 breast = tested on: MDA-MB-231 breast
RXF 393 renal = tested on: RXF 393 renal
SF-268 CNS = tested on: SF-268 CNS
SF-295 CNS = tested on: SF-295 CNS
SF-539 CNS = tested on: SF-539 CNS
UACC-257 melanoma = tested on: UACC-257 melanoma
M14 melanoma = tested on: M14 melanoma
HCT-15 colon = tested on: HCT-15 colon
HT29 colon = tested on: HT29 colon
SNB-19 CNS = tested on: SNB-19 CNS
U251 CNS = tested on: U251 CNS
PC-3 prostate = tested on: PC-3 prostate
SK-MEL-5 melanoma = tested on: SK-MEL-5 melanoma
UACC-62 melanoma = tested on: UACC-62 melanoma
LOX IMVI melanoma = tested on: LOX IMVI melanoma
SK-MEL-28 melanoma = tested on: SK-MEL-28 melanoma
SNB-75 CNS = tested on: SNB-75 CNS

SMILES	growth (DU-145 prostate)	growth (K-562 leukemia)	growth (MALME-3M melanoma)	growth (MDA-MB-231 breast)	growth (RXF 393 renal)	growth (SF-268 CNS)	growth (SF-295 CNS)	growth (SF-539 CNS)	growth (UACC-257 melanoma)	growth (M14 melanoma)	growth (HCT-15 colon)	growth (HT29 colon)	growth (SNB-19 CNS)	growth (U251 CNS)	growth (PC-3 prostate)	growth (SK-MEL-5 melanoma)	growth (UACC-62 melanoma)	growth (LOX IMVI melanoma)	growth (SK-MEL-28 melanoma)	growth (SNB-75 CNS)
CC(C)C1=C[C@@]23CC[C@@H]4[C@](C)(CCC[C@@]4(C)C(=O)OCC#CCN4CCCC4)[C@H]2C[C@@H]1[C@H]1C(=O)OC(=O)[C@H]13	89.2%	68.5%	89.6%	98.3%	110%	93.1%	97.3%	92.1%	96.5%	96.6%	90.6%	90.7%	97.4%	100%	77.8%	91.3%	82.1%	89.1%	101%	–
Cc1ccc(-c2nc(/C=N/Nc3cc(C)nc4ccc(Br)cc34)c(C)o2)cc1	-33.3% (active)	-33.2% (active)	-82% (active)	-91.9% (active)	-94.1% (active)	-59.4% (active)	85.7%	71.3%	97%	-50.2% (active)	-83.7% (active)	-70% (active)	-48.9% (active)	-76.4% (active)	5.84% (active)	63.8%	86.4%	-88.5% (active)	-13.5% (active)	–
O=C(/C=C\c1ccc2ccccc2n1)c1cc(Cl)ccc1O	93.3%	79.4%	80.5%	78.3%	84.2%	71.6%	69.9%	87.2%	84.9%	84.6%	73.6%	71.6%	–	44.3%	90.9%	–	71.4%	40.8%	99.6%	90.6%
COc1ccc(C(=O)COc2ccc(/C=C3\Oc4ccc(Cl)cc4C3=O)cc2)cc1	107%	16.7%	115%	86.8%	101%	108%	92.7%	86.3%	89.9%	104%	103%	109%	–	96.7%	–	78.8%	83.6%	92%	79.9%	88.8%
COc1cccc(-c2nc3sccn3c2-c2ccnc(NCCCNS(=O)(=O)c3ccccc3)c2)c1	42.2%	13.9%	50.8%	58.8%	63.7%	49.9%	28.6%	73.1%	50.9%	38%	27.6%	41.6%	68.7%	65.4%	15.9%	-29.8% (active)	-27.7% (active)	35.1%	66.8%	–
COc1ccc(/C=C/C(=O)c2ccc(NC(=O)c3cc4cc5ccccc5nc4s3)cc2)cc1OC	106%	80.6%	98.6%	91.6%	111%	98.9%	99.4%	99.7%	108%	98.9%	104%	101%	98.8%	103%	94.4%	93.5%	96.9%	94%	105%	–
O=C1CCc2c(sc3[nH]c(=S)n(Cc4ccccc4)c(=O)c23)C1	64.1%	11.5%	69%	16.5%	20.8%	19.4%	-13.9% (active)	-12.6% (active)	29.1%	18.9%	7.5% (active)	79.6%	11.8%	8.09% (active)	13.9%	-75.6% (active)	8.72% (active)	11.7%	25%	–
COc1ccc(S(=O)(=O)NCCNc2nccc(-c3c(-c4cccc([N+](=O)[O-])c4)nc4sccn34)n2)cc1	80%	76.1%	111%	82.9%	78%	66.4%	90.6%	99.3%	106%	102%	77.5%	74.8%	91.6%	91.1%	64.6%	63.6%	84%	88.6%	107%	–
Cc1nc2sc(C(=O)Nc3cccc4c3OCCO4)c(N)c2cc1C(C)O (stereo unspecified)	47.7%	13.3%	47.1%	39.9%	-5.15% (active)	49.9%	10.9%	4.07% (active)	55.7%	37.5%	21.4%	3.68% (active)	34.3%	28.7%	32.6%	29.7%	22%	33%	66.6%	–
O=C1/C(=C/c2ccccc2)CN(CCC(=O)N2C/C(=C\c3ccccc3)C(=O)/C(=C/c3ccccc3)C2)C/C1=C\c1ccccc1	87.6%	11.6%	101%	75.2%	57.4%	66.6%	90.7%	90.9%	93.8%	52.4%	18.8%	-13.5% (active)	52.9%	8.91% (active)	51.3%	60.5%	70.2%	-51.4% (active)	91.9%	–
CC1=C(C)C(=O)OC([C@](C)(O)[C@]2(O)CC[C@@]3(O)[C@@H]4C[C@H]5O[C@]56CC=CC(=O)[C@]6(C)[C@H]4CC[C@]23COC(=O)c2ccc(C)o2)C1 (stereo partly specified)	-92.1% (active)	1.46% (active)	-85% (active)	-54.8% (active)	-88.8% (active)	-55.8% (active)	-24.5% (active)	-91.2% (active)	-58.7% (active)	-0.794% (active)	-86.2% (active)	-73.6% (active)	-85% (active)	-85.2% (active)	-35% (active)	-80.6% (active)	-83.3% (active)	-95% (active)	-86.1% (active)	–
O=[N+]([O-])c1cccc(-c2nc3sccn3c2-c2ccnc(NCCCNS(=O)(=O)c3cccc(F)c3)n2)c1	9.77% (active)	4.26% (active)	-10.6% (active)	47.6%	52%	11.8%	5.83% (active)	34.8%	-15.2% (active)	-1.16% (active)	2.21% (active)	21.3%	41.2%	39.8%	-14% (active)	-71.2% (active)	-37.8% (active)	-17.6% (active)	-4.71% (active)	–
O=C(Nc1ccc(CN2CCOCC2)cc1)c1[nH]ncc1Nc1ncnc2sccc12	5.47% (active)	4.04% (active)	8.16% (active)	15.8%	-43% (active)	1.23% (active)	17.8%	-34.1% (active)	19.9%	14.4%	5.47% (active)	9.37% (active)	–	13.8%	11%	–	10.1%	-14.4% (active)	7.07% (active)	-24.7% (active)
COc1cccc(-c2cn3c(ccc4ccccc43)n2)c1	39%	13.2%	36.9%	44.9%	-5.05% (active)	56%	10.6%	12.5%	58.7%	30.2%	21.9%	20.1%	38.3%	38.4%	34.8%	9.42% (active)	34.4%	31.6%	60%	–
CCCCCC(=O)Oc1ccc(/C(=C(\C)c2ccccc2)c2ccc(OCCN(CC)CC)cc2)cc1	103%	12.2%	65.3%	84.8%	66.9%	71.5%	79.5%	46.8%	7.01% (active)	8.98% (active)	38.6%	4.26% (active)	85.3%	52.1%	55.7%	54.4%	57.4%	68.8%	53%	–
COc1cc(/C=C2\CN(C(=O)CCN3CCC(=NO)CC3)C/C(=C\c3cc(OC)c(OC)c(OC)c3)C2=O)cc(OC)c1OC	-94% (active)	6.55% (active)	-50.4% (active)	-73.5% (active)	-85.1% (active)	-73% (active)	-75.4% (active)	-60.5% (active)	-16.9% (active)	-46.6% (active)	-54.7% (active)	-70% (active)	-90.1% (active)	-68.6% (active)	-54.3% (active)	-61.2% (active)	-70.7% (active)	-85.2% (active)	-76.7% (active)	–

— PubChem BioAssay (NCI)
